# Assay results published in PubChem BioAssay AID686952 (The Scripps Research Institute Molecular Screening Center, 2013).
# Out of some 3,200 compounds screened, about 2,600 (81%) were called active.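 How the source made its calls: active means activation above the all-compound mean plus 3 SD, ignoring values outside control-based bounds (cut at about 4.8% in these data); inactive means the rest.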 So high a share suggests a set chosen from earlier hits. These entries were drawn from the full list.
# Experiment: apparent activators from fluorescence artefacts, no enzyme – biochemical, fluorescence intensity, high throughput, artefact control for kallikrein-7 zymogen activator project (AID 686952);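 further: value is the 4 h activation minus the activation read at time zero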
# Conditions: EDANS-DABCYL substrate fluorescence interference, 4 h, at 7 µM, active compounds read high
row,Compound,activation
1,Cc1nc2ccc(N3CCN(C)CC3)cc2nc1C,13.9% (active)
2,CCOc1ccc(-c2cc(C)[n+](CCN(CC)CC)c(-c3ccc(OCC)cc3)c2)cc1,37.3% (active)
3,CCOC(=O)c1c(N)n(CCN2CCOCC2)c2nc3ccccc3nc12,31.4% (active)
4,COc1cccc(-c2nc3ccc(N4CCN(C)CC4)cc3[nH]2)c1,65.7% (active)
